Test results: publication PMC4336329 (PLoS ONE, 2015)
About 14,000 (4.5%) of roughly 310,000 compounds showed an effect of 50% or more. Effects have a minus sign here. This excerpt belongs to a sample that is enriched for strong results.

molecular target: human ether-à-go-go-related gene (hERG) potassium channel (human, UniProt Q12809); assay: primary screen, population patch clamp on CHO cells stably expressing hERG; higher = less effect of the substance
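Further: peak tail current of the secondary pulse compared with the same well before compound.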

Chain of human ether-à-go-go-related gene (hERG) potassium channel (Q12809 whole entry, looked up): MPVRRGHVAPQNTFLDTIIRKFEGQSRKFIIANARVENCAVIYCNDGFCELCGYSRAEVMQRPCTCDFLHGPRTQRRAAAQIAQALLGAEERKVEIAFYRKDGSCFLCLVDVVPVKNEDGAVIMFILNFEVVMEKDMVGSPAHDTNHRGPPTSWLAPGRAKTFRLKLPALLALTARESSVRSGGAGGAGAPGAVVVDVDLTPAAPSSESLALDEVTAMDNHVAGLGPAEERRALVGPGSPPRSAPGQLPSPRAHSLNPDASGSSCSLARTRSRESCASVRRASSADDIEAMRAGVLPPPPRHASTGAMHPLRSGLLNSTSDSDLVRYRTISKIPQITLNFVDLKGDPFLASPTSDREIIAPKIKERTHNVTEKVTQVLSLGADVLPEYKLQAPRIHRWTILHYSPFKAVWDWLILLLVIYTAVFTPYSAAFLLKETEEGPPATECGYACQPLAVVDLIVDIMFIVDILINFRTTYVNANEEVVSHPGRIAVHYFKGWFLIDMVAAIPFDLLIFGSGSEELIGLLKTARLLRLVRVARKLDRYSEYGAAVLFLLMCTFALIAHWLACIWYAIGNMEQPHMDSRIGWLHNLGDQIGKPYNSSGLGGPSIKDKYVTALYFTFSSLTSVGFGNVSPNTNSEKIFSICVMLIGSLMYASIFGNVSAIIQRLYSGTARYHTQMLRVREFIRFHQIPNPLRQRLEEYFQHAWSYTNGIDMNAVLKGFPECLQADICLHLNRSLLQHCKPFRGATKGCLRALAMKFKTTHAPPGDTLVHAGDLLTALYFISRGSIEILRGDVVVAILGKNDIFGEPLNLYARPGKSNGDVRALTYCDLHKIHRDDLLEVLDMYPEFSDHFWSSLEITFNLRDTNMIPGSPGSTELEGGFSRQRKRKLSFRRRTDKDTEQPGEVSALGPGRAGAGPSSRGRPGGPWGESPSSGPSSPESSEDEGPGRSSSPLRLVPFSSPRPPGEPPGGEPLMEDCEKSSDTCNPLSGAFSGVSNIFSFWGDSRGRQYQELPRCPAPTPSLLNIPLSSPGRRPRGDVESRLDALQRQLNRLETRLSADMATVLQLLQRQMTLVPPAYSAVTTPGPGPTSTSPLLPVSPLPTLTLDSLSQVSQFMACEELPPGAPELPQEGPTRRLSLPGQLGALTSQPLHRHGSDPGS

SMILES	hERG current change (%, negative = inhibition) at 10uM [%]
CCOc1ccc(/C(O)=C2/C(=O)C(=O)N(CCCN3CCOCC3)C2c2ccc(C)cc2)cc1C (stereo not shown)	23.8
O=C(OCC(=O)N1CCOCC1)c1ccccc1Cc1ccccc1	-35.2
O=C(NCc1ccco1)c1cccc(F)c1	6.59
Cc1cc(NC(=O)C(C)SCC(=O)OCc2ccc(Cl)cc2Cl)no1 (stereo not shown)	1.04
O=C(COc1ccc(Cl)cc1)Nc1ccc(NC(=O)c2ccco2)cc1	13.4
Cc1ccc(C2CN(c3ccccc3)CC2C(=O)c2ccc(F)cc2)cc1 (stereo not shown)	-17
CSCC(C)N1CCC(n2nccc2NC(=O)c2ccc3c(c2)OCO3)CC1 (stereo not shown)	-2.95
CCCn1[nH]cc(SC)c(=O)c1=O	-5.83
O=S(=O)(c1ccc2c(c1)OCCO2)N1CCC(n2nnc3cc(F)ccc32)CC1	-38.7
CCCCCn1c(CCNC(=O)c2cccs2)nc2ccccc21	-52.5
CC1CCC(C(C)C)C(OC(=O)Cn2c(-c3ccccc3)[n+](C)c3ccccc32)C1.[Cl-] (stereo not shown)	-77.3
CCN1CCN(C(=O)/C=C/c2ccc([N+](=O)[O-])cc2)CC1	-64.2
O=C(CN1CCC(C(=O)c2ccc3c(c2)OCCO3)CC1)NCc1ccc(F)cc1	-30.2
Cc1ccc(-n2c(N)c(C(=O)NCc3cccnc3)sc2=S)cc1	23.5
Cc1ccc2[nH]c3c(N4CCN(Cc5ccccc5)CC4)ncnc3c2c1	-72.3
CCCCC(=O)Nc1ccc(C(=O)NNC(=O)CCCOc2ccc(Cl)cc2Cl)cc1	7.25
Cc1noc(C)c1CSCC(=O)OCC(=O)N1CC(=O)Nc2ccccc21	-72.4
CCCN(CCC)CCCNC(=O)c1cn(CC)c2ccc(S(=O)(=O)N(C)C3CCCCC3)cc2c1=O	-74.3
Cc1nn(-c2ccccc2)c(N2CCCC2)c1/C=N/NC(=O)c1cc(-c2ccccc2)nc2ccccc12	13.3
COc1ccc(C2NC(=O)CCC2[N+](=O)[O-])cc1OC (stereo not shown)	10.1
Cn1c(=O)c(C(=O)COC(=O)c2cc(C3CC3)nc3ccccc23)c(N)n(Cc2ccccc2)c1=O	13.8
CCN(CC)CC(=O)Nc1ccc(Oc2ccc(NC(=O)CN(CC)CC)cc2)cc1	17.1
Cc1ccc(S(=O)(=O)N(CC(=O)N2CCOCC2)C2CCCCC2)cc1	-23.3
Cc1ccc(S(=O)(=O)Nc2cccc(-n3cnnn3)c2)cc1C(=O)O	3.97
CCOc1cc(CNCCCN2CCOCC2)cc(Br)c1OCC(=O)Nc1cccc(C(F)(F)F)c1.Cl	-70.3
CCOc1ccccc1Oc1coc2cc(OCC(=O)O)ccc2c1=O	24.3
CC1CC(C)CN(c2ccc(-n3cnnn3)cc2[N+](=O)[O-])C1 (stereo not shown)	-18.4
CCc1ccccc1NC1c2ccccc2C(=O)N1c1cc(C)ccn1 (stereo not shown)	-1.18

SMILES	hERG current change (%, negative = inhibition) at 10uM [%]
CCSc1nnc(NC(=O)Cc2cc(OC)c(OC)c(OC)c2)s1	8.27
OC(CN1CCN(c2ccc(C(F)(F)F)cn2)CC1)c1ccccc1 (stereo not shown)	-26.5
O=C(NCc1ccccc1)C1CCCN(c2cnccn2)C1 (stereo not shown)	-28.9
COC(=O)c1ccccc1NC(=O)C1CCN(S(C)(=O)=O)CC1	1.04
Cc1ccn2c(C(=O)CSc3ccc(Cl)cc3)c(C)nc2c1	7.28
COc1ccc(C(C(O)C(=O)c2c[nH]c3ccccc23)N2CCN(c3ccc(OC)cc3)CC2)cc1 (stereo not shown)	-7.36
CCN(CC)c1ncnc2scc(C3COc4ccccc4O3)c12 (stereo not shown)	-8.77
COCC(=O)Nc1nc2n(n1)C(c1ccc(Cl)cc1)CC(c1ccc(OC)cc1)N2 (stereo not shown)	-73.8
COc1cc(Br)cc(Br)c1OCC(=O)N/N=C/c1c(C)n(C)n(-c2ccccc2)c1=O	-23.1
CN1CCN(c2nc(-c3cccs3)nc3ccccc23)CC1	-73.9
COc1ccccc1CNC(=O)CS(=O)Cc1nc(-c2ccc(OC)c(OC)c2)oc1C (stereo not shown)	-6.47
Cc1ccc(NC(=O)CN(C)C(=O)c2ccc(-n3cncn3)c([N+](=O)[O-])c2)cc1	-49.2
COCCNC(=S)N/N=C(\C)c1ccc(-n2ccnc2)cc1	-66.2
Clc1c(-c2nnc3n2CCCCC3)sc2ccccc12	-13.9
O=C(O)c1cccc(NS(=O)(=O)c2ccc(Oc3ccc(S(=O)(=O)Nc4cccc(C(=O)O)c4)cc3)cc2)c1	20.3
CC(C)(C)NC(=O)CSC(=Nc1ccc(F)cc1)NC#N	-72.3
O=C(/C=C/c1ccc(F)cc1)Nc1cc(S(=O)(=O)N2CCOCC2)ccc1N1CCCC1	-70.9
COc1cccc(-c2cccc(NC(=O)C3CCN(Cc4cnn(C)c4)CC3)c2)c1	-15.6
CCOc1ccc(Br)cc1S(=O)(=O)Nc1ccc(C(=O)OCC(=O)N(C)c2ccccc2)cc1	12.7
CCN1CCN(c2ccc(S(=O)(=O)N3CCOCC3)cc2NC(=O)/C=C/c2ccc(OC)cc2OC)CC1	-17.2
Cc1ccccc1C(=O)NC1CCN(Cc2ccccc2)CC1	-29.1
O=C(C1CCCN(CCCc2ccccc2)C1)N1CCCCCC1.O=C(O)C(=O)O (stereo not shown)	-46.2
O=C(CN1CCN(c2ccc(Cl)cc2[N+](=O)[O-])CC1)N1CCOCC1	-33.6
Cc1cc(C)cc(N2CCCn3c2nc2c3c(=O)[nH]c(=O)n2C)c1	13.6
Cc1ccc(C)c(S(=O)(=O)N2CCN(CC(=O)Nc3ccc4c(c3)OCCO4)CC2)c1	-13.9
Cc1ccc(C)c(OCCC(=O)NNC(=O)Cn2nc(C)cc2C)c1	21.8
O=C(NCc1cccnc1)c1cn(-c2ccccc2)nc1-c1ccccc1	-24.3
